Potency and activity change, negative = inhibition data for 25 molecules are collected here from PubChem BioAssay (Tox21).

For assay [1], the target named is Cytochrome P450 2C19 (Homo sapiens) (UniProt P33261). As to the kind of experiment: Cytochrome P450 Family 2 Subfamily C Member 19 (CYP2C19) small molecule antagonists: luciferase reporter qHTS assay (AID 1671197). Also: nearly all actives have a fitted effect of over 65% in size. Also: potency is read from the fitted curve at half-maximal effect. As to activity change, negative = inhibition: series mostly up to about 120 µM. In a few lines: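 CYP2C19 P450-Glo, 1536-well qHTS. Cpd + enzyme/proluciferin substrate 10 min RT; + NADPH regen, 37C 1 h; stop with luciferin detection reagent, 20 min RT, luminescence (RLU). Pos ctrl ketoconazole.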
(In general: In a reporter assay the amount or activity of a reporter protein is the signal.)

Assay [2] deals with Cytochrome P450 2C9 (Homo sapiens) (UniProt P11712). Briefly: Cytochrome P450 Family 2 Subfamily C Member 9 (CYP2C9) small molecule antagonists: luciferase reporter qHTS assay (AID 1671198). Also: nearly all actives have a fitted effect of over 50% in size. Also: potency is read from the fitted curve at half-maximal effect. As to activity change, negative = inhibition: series mostly up to about 120 µM. In short, it runs like this:
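Enzyme-substrate mix preincubated with compound 10 min at room temperature; reaction started with NADPH regeneration solution, 1 h 37C. Luminescent luciferin product read after 20 min detection reagent.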

The target of assay [3] is Cytochrome P450 1A2 (Homo sapiens) (UniProt P05177). Briefly: Cytochrome P450 Family 1 Subfamily A Member 2 (CYP1A2) small molecule antagonists: luciferase reporter qHTS assay (AID 1671199). Also: nearly all actives have a fitted effect of over 50% in size. Also: potency is read from the fitted curve at half-maximal effect. As to activity change, negative = inhibition: series mostly up to about 120 µM. In a few lines:
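Enzymatic CYP1A2 assay, human, luminescent: 10 min compound–enzyme–substrate preincubation, 1 h NADPH-dependent turnover, 20 min detection step, room temperature throughout. Reduced light indicates lower CYP1A2 activity.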

Assay [4] has as its target Voltage-gated inwardly rectifying potassium channel KCNH2 (Homo sapiens) (UniProt Q12809). As to the kind of experiment: Human Ether-a-go-go-Related Gene (hERG) channel small molecule antagonists: fluorescence cell-based qHTS assay (AID 1671200).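 Also: hERG-expressing U2OS cells given a thallium stimulus after FluxOR II dye loading; series mostly up to about 77 µM; nearly all actives have a fitted effect of over 50% in size.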 In a few lines: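 Quantitative HTS in hERG-U2OS cells: thallium entry through the channel reports activity, read as continuous 480/540 nm fluorescence over 2 min after stimulus addition.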
Background: The hERG channel carries a current that helps repolarise heart muscle cells.

Assay [5] concerns the target Cytochrome P450 3A4 (Homo sapiens) (UniProt P08684). Briefly: Cytochrome P450 Family 3 Subfamily A Member 4 (CYP3A4) small molecule antagonists: luciferase reporter qHTS assay (AID 1671201). Also: series mostly up to about 120 µM; nearly all actives have a fitted effect of over 50% in size. In a few lines:
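Inhibition of CYP3A4 is measured as loss of light: the enzyme converts a proluciferin substrate to luciferin, detected luminescently. Reaction ran 1 h at room temperature with NADPH regeneration after a 10 min compound preincubation.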

Assay [6] deals with Cytochrome P450 2D6 (Homo sapiens) (UniProt P10635). Briefly: Cytochrome P450 Family 2 Subfamily D Member 6 (CYP2D6) small molecule antagonists: luciferase reporter qHTS assay (AID 1671196). Also: nearly all actives have a fitted effect of over 50% in size. Also: potency is read from the fitted curve at half-maximal effect. As to activity change, negative = inhibition: series mostly up to about 120 µM. In a few lines:
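Each well received CYP2D6 with its proluciferin substrate and chemical, sat 10 min, then got NADPH regeneration solution for 1 h at room temperature. Luminescence in RLU served as the activity measure.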

Results filed as inconclusive are left out. A number with no mark means an inactive call. Activity calls are given as the source filed them. Calls follow the shape of the dose curve; as a rule, active = well fitted curve in the direction sought with a large enough effect in the repeat runs; inconclusive = weak or mixed curves; inactive = no such curve, though single readings can be large; an effect the other way counts as inactive or inconclusive.
% is scaled to controls: 0 for no effect and ±100 for the full control effect.

Cytochrome P450 2C9 (Homo sapiens), sequence (P11712 whole entry, looked up): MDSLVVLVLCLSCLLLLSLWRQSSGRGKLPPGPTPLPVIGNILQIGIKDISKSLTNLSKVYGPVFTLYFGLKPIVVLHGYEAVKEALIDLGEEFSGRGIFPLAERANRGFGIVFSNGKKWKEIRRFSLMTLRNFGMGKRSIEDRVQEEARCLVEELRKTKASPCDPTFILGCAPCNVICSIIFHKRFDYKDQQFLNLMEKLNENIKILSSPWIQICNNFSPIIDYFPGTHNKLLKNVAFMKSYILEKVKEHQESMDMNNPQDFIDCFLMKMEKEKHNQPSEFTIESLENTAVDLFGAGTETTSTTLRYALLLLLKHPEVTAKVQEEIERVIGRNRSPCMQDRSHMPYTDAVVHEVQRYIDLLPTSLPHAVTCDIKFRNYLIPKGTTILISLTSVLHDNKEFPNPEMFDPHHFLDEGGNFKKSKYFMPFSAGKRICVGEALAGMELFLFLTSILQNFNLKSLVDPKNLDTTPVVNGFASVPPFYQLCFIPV
Cytochrome P450 2D6 (Homo sapiens), sequence (P10635 whole entry, looked up): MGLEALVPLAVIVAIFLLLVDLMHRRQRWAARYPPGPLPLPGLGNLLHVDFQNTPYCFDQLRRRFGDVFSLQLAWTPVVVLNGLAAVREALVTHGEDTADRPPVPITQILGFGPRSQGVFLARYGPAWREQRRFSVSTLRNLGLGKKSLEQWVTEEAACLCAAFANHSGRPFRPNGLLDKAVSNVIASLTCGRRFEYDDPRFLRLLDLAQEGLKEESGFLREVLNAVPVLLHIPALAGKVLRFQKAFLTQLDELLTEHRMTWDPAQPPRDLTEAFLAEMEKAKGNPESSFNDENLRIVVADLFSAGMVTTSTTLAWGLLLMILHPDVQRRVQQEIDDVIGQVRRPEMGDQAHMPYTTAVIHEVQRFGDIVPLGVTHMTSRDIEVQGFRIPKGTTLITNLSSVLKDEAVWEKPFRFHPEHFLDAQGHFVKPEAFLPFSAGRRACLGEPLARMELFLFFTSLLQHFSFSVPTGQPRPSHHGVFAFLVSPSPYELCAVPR
Voltage-gated inwardly rectifying potassium channel KCNH2 (Homo sapiens), sequence (Q12809 whole entry, looked up): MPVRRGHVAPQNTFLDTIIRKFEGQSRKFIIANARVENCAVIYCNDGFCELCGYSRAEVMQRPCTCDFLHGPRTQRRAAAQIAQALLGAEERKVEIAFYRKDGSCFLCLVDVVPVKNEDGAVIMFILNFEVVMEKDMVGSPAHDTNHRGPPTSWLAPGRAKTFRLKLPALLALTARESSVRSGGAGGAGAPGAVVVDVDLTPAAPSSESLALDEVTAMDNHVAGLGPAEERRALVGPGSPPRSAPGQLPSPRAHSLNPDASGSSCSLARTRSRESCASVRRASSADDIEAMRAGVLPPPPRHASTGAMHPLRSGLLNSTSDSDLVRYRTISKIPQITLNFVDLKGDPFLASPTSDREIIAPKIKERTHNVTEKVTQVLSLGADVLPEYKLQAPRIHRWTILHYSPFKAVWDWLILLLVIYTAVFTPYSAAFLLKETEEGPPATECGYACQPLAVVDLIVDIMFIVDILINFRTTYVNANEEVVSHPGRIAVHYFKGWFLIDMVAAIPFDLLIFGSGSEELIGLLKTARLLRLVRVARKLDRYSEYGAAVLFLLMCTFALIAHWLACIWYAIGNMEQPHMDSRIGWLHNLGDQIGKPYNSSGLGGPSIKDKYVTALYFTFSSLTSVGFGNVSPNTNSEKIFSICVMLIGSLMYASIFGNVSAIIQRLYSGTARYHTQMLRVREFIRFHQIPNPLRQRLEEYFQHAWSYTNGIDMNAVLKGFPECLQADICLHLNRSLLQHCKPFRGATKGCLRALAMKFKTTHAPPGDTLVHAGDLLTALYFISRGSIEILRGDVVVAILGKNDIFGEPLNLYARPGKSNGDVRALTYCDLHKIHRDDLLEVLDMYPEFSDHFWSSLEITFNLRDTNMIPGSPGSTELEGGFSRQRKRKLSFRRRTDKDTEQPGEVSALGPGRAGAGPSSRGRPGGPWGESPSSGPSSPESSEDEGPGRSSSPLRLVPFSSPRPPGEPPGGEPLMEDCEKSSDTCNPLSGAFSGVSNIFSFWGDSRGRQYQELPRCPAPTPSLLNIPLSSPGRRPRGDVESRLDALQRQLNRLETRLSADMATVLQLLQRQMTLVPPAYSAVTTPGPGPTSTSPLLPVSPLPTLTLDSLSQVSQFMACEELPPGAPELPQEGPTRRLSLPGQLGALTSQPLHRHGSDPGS
Cytochrome P450 2C19 (Homo sapiens), sequence (P33261 whole entry, looked up): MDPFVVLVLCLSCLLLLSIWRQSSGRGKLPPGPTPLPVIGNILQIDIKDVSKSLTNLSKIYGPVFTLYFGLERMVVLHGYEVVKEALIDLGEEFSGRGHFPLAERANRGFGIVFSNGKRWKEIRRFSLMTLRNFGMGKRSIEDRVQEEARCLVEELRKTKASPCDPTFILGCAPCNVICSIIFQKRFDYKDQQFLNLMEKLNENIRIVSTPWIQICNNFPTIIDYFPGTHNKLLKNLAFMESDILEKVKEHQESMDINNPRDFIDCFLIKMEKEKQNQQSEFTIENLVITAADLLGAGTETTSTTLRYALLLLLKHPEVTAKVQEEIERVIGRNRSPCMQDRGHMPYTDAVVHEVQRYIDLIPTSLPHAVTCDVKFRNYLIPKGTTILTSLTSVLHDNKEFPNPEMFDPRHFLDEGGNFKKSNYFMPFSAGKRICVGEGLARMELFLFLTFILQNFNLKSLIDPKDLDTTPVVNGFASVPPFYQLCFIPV
Cytochrome P450 3A4 (Homo sapiens), sequence (P08684 whole entry, looked up): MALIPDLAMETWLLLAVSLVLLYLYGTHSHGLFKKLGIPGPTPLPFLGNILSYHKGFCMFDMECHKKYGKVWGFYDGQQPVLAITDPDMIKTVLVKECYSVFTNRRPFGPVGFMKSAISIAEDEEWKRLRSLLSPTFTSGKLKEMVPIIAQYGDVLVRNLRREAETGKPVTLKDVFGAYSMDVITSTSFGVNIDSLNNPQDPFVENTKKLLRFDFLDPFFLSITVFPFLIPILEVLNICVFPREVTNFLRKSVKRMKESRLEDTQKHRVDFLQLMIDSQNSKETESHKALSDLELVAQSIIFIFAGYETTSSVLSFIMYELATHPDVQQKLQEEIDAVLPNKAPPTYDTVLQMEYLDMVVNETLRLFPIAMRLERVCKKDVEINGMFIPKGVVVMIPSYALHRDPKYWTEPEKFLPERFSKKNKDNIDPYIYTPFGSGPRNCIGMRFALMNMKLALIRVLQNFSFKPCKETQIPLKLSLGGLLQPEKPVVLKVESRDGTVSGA
Cytochrome P450 1A2 (Homo sapiens), sequence (P05177 whole entry, looked up): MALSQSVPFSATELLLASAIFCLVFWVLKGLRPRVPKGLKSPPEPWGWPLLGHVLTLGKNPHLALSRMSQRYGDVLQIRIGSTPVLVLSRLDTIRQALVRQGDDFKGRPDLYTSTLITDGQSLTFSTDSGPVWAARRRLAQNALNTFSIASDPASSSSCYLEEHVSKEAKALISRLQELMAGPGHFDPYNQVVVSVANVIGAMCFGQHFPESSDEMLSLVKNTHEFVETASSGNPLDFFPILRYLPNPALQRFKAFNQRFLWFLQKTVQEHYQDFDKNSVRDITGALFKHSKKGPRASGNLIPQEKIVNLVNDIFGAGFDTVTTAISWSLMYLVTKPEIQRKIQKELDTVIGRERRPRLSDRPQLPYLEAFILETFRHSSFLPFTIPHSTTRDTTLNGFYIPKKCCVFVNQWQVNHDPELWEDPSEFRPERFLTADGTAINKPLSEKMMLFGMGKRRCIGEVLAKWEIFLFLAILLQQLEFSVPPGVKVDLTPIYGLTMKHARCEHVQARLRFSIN

Take `O=C(CS(=O)Cc1ccco1)NC/C=C\COc1cc(CN2CCCCC2)ccn1` (stereo unspecified): the Potency entry in assay [1], in assay [2], in assay [3], in assay [4] and in assay [5] was “inactive” throughout.
`CCCC/C=C\CCCCCCCCCC=O`: the Potency result in assay [6], in assay [4] and in assay [5] was “inactive” throughout.
Regarding `CC(C)c1ccc2cc(C(C)C)ccc2c1`, the Potency result in assay [6] and in assay [5] was “inactive” throughout.
As for `O=C1CCCC(=O)O1`, the Potency result in assay [1], in assay [3], in assay [4] and in assay [5] was “inactive” in each case. In assay [2], the Potency was 12.6 µM (active).
For the molecule `CCCCCCCCCCl`, in assay [6], the Potency was 40.3 µM (active). In addition, the Potency entry in assay [4] and in assay [5] was “inactive” throughout.
Turning to `O=S(=O)(O)c1ccc2cc(O)c(S(=O)(=O)O)cc2c1`, the Potency result in assay [1], in assay [2], in assay [3], in assay [4] and in assay [5] was “inactive” throughout.
Consider `COC(=O)C1CC(=O)C(C(=O)OC)CC1=O` (stereo unspecified), for which the values for the activity change, negative = inhibition in assay [6], in assay [4] and in assay [5] were -3.24% [at 10.5 µM], 0.39% [at 6.97 µM] and 9.87% [at 10.5 µM], respectively.
As for `C#CC(C)N(C)C(=O)Nc1ccc(Cl)cc1` (stereo unspecified), the Potency in assay [1] was 8.93 µM (active); in assay [2], 4.47 µM (active); in assay [3], 3.99 µM (active). Besides, the Potency entry in assay [5] was “inactive”.
As for `CC(=O)OC(C)OC(=O)C(C)c1ccc(-c2ccccc2)c(F)c1` (stereo unspecified), the Potency in assay [1] is 5.49 µM (active); in assay [2] it was 3.47 µM (active). Besides, the Potency entry in assay [4] and in assay [5] was “inactive” in each case.
For `Nc1ccc([N+](=O)[O-])c(N)c1`, the Potency in assay [6] is 7.76 µM (active). Further, the Potency result in assay [4] and in assay [5] was “inactive” in each case.
`Cc1cc(NC(=O)C2=C(O)c3ccccc3S(=O)(=O)N2C)no1`: in assay [1], the Potency entry was “inactive”.
On to `CCCCCCN`, for which the Potency result in assay [1], in assay [2], in assay [3], in assay [4] and in assay [5] was “inactive” throughout.
Consider `COP(=O)(OC)OC(c1ccc(Cl)cc1)P(=O)(OC)OC` (stereo unspecified), for which the Potency result in assay [6], in assay [4] and in assay [5] was “inactive” in each case.
On to `O=C(O)c1cc(Br)c(O)c(Br)c1`, for which the Potency in assay [1] was 7.96 µM (active); in assay [2], 71 µM (active); in assay [3], 39.9 µM (active). The Potency entry in assay [4] and in assay [5] was “inactive” throughout.
For the molecule `O=C(O)C(=O)Cc1ccccc1`, the Potency entry in assay [6], in assay [4] and in assay [5] was “inactive” in each case.
Regarding `C=C(C)C(=O)OCC(C)(C)COC(=O)C(=C)C`, the Potency entry in assay [1], in assay [2], in assay [3], in assay [4] and in assay [5] was “inactive” each time.
Consider `OCCN(CCO)c1cccc(Cl)c1`, for which the Potency result in assay [6], in assay [4] and in assay [5] was “inactive” throughout.
On to `NNc1nnc(NN)c2ccccc12`, for which the Potency result in assay [1] and in assay [4] was “inactive” throughout. Also, the Potency was 34.7 µM (active) in assay [2] and 36.3 µM (active) in assay [3].
Regarding `CC(C)(C)c1n[nH]c(=S)n(N)c1=O`, the Potency result in assay [6], in assay [4] and in assay [5] was “inactive” throughout.
For the molecule `COCCOCCOCCOCCOCCO`, the Potency entry in assay [6] and in assay [5] was “inactive” throughout.
For `CCCOC(=O)C(C)O` (stereo unspecified), the Potency result in assay [6], in assay [4] and in assay [5] was “inactive” throughout. Also, in assay [3], the Potency is 40.8 µM (active).
On to `COCCc1ccc(OCC2CO2)cc1` (stereo unspecified), for which the Potency entry in assay [6], in assay [3], in assay [4] and in assay [5] was “inactive” in each case.
Take `CC(C)OC(=O)CCCCC(=O)OC(C)C`: the Potency entry in assay [1], in assay [2], in assay [3], in assay [4] and in assay [5] was “inactive” in each case.
As to `CCOCCOCCOCC`, the Potency entry in assay [1], in assay [2], in assay [3], in assay [4] and in assay [5] was “inactive” in each case.
Consider `Nc1cccc(O)c1`, for which the Potency in assay [1] was 73.1 µM (active); in assay [2], 25.9 µM (active).
